Results filed as inconclusive are left out. A call without a number means that no potency is given here. Unmarked numbers belong to inactive results. The source made the active and inactive calls. Unless noted, the call rests on the fitted dose curve; in most records, active means well fitted curve in the direction sought with a large enough effect in the repeat runs; inconclusive means weak or mixed curves; inactive means no such curve, though single readings can be large; an effect the other way counts as inactive or inconclusive.
What was measured:
[1] = qHTS assay to identify small molecule antagonists of the estrogen related receptor (ERR) signaling pathway (AID 1224819; further: nearly all actives have a fitted effect of over 50% in size; further: potency means the concentration at half of the fitted maximal effect;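 on activity change, negative = inhibition: luminescence from an ERR-driven luciferase reporter measured with One-Glo reagent; series mostly up to about 46 µM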)
Method in brief: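 ERR reporter cell line (NTP) plated at 2,000 cells/well, settled 6 h at 37C/5% CO2, then exposed to LOPAC compounds for 18 h at 37C. One-Glo luciferase luminescence read after 30 min at room temperature.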

[2] = qHTS assay to identify small molecule agonists of the estrogen related receptor (ERR) signaling pathway (AID 1224820); further: potency means the concentration at half of the fitted maximal effect
Method in brief: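 Quantitative HTS of the LOPAC library used NTP ERR reporter cells treated 18 h at 37 C. Signal is luminescence after One-Glo addition and a 30 min room-temperature incubation.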

[3] = tested on: estrogen-related receptor alpha (ERRalpha) with PGC-1alpha coactivator, human; assay: qHTS assay to identify small molecule antagonists of the estrogen related receptor signaling pathway with the pleiotropic PPARgamma coactivator (PGC) (AID 1224821; calls by dose curve; further: nearly all actives have a fitted effect of over 50% in size; further: potency means the concentration at half of the fitted maximal effect;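 on activity change, negative = inhibition: series mostly up to about 46 µM; lower luminescence signal means antagonism of PGC/ERR signalling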)
Method in brief: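 Quantitative HTS for antagonism: PGC/ERR cells received compounds after 6 h attachment and were incubated 18 h at 37 C, with luminescence (One-Glo) as the endpoint.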

[4] = qHTS assay to identify small molecule antagonists of the estrogen related receptor signaling pathway with the pleiotropic PPARgamma coactivator (PGC) cell viability counter screen (AID 1224822; further: potency means the concentration at half of the fitted maximal effect; on viability change, negative = cytotoxic: series mostly up to about 46 µM)
Method in brief: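 PGC/ERR cells rested 6 h, then compound-treated 17.5 h at 37 C. CellTiter-Fluor added for 30 min at 37 C, viability measured by fluorescence intensity.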

[5] = qHTS assay to identify small molecule agonists of the estrogen related receptor signaling pathway with the pleiotropic PPARgamma coactivator (PGC) (AID 1224823); further: potency means the concentration at half of the fitted maximal effect
Method in brief: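 Cell-based luciferase assay in the NTP-supplied PGC/ERR line, 2,000 cells/well; 18 h compound exposure at 37 C, luminescence after One-Glo.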

[6] = qHTS assay to identify small molecule antagonists of the estrogen related receptor (ERR) signaling pathway - cell viability counter screen (AID 1224818); further: series mostly up to about 46 µM
Method in brief: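 ERR cells, 2,000 per well, compound added after 6 h and incubated 17.5 h at 37 C. Viability read by CellTiter-Fluor fluorescence after a further 30 min at 37 C.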

[7] = qHTS assay to identify small molecule antagonists of the estrogen related receptor (ERR) signaling pathway from Tox21 library - cell viability counter screen (AID 1224834); further: nearly all actives have a fitted effect of over 30% in size
Method in brief: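 ERR reporter cells, 2,000 per well, rested 6 h, then exposed to compound in DMSO for 17.5 hours at 37 C. Viability read as fluorescence after 30 min with CellTiter-Fluor.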

[8] = molecular target: Luciferin 4-monooxygenase (Photinus pyralis) (UniProt P08659); assay: qHTS assay to identify small molecule inhibitors of firefly luciferase (AID 1224835); further: series mostly up to about 120 µM; nearly all actives have a fitted effect of over 25% in size
Method in brief: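 Biochemical qHTS: compounds run as interplate titrations against purified firefly enzyme, with D-luciferin and ATP each at its KM concentration. Light output recorded by CCD imaging.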

[9] = qHTS assay to identify small molecule agonists of the constitutive androstane receptor (CAR) signaling pathway - cell viability counter screen (AID 1224836); further: series mostly up to about 92 µM; nearly all actives have a fitted effect of over 45% in size
Method in brief: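 Using CellTiter-Fluor, viability of HepG2 cells harbouring hCAR and CYP2B6-2.2kb was measured following 23 h incubation with a 15-concentration compound series plus PK11195 (0.75 uM final).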

[10] = qHTS assay to identify small molecule antagonists of the constitutive androstane receptor (CAR) signaling pathway - cell viability counter screen (AID 1224837); further: series mostly up to about 92 µM; nearly all actives have a fitted effect of over 45% in size
Method in brief: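 HepG2 cells stably carrying hCAR and CYP2B6-2.2kb reporter, stimulated with 50 nM CITCO and compounds at 15 concentrations for 23 h at 37 C. Viability measured by CellTiter-Fluor fluorescence.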

[11] = qHTS assay to identify small molecule antagonists of the estrogen related receptor signaling pathway with the pleiotropic PPARgamma coactivator (PGC) from Tox21 10K library - cell viability counter screen (AID 1224840; active means well fitted cell-killing curve with a large enough effect in the repeat runs, not every such curve was filed as active; further: nearly all actives have a fitted effect of over 40% in size)
Method in brief: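 PGC/ERR cells (2,000/well) plated 6 h, then compound-treated for 17.5 h at 37 C. Viability measured by CellTiter-Fluor fluorescence after 30 min at 37 C, multiplexed with the pathway assay.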

[12] = molecular target: Thyrotropin receptor (Homo sapiens) (UniProt P16473); assay: qHTS assay to identify small molecule agonists of the thyroid stimulating hormone receptor (TSHR) signaling pathway (AID 1224843; calls by dose curve; further: nearly all actives have a fitted effect of over 45% in size)
Method in brief: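 Steps: seed 800 TSHR-HEK293 cells per well; add test compound and hold 30 min at ambient temperature; dispense cAMP-d2 then anti-cAMP cryptate; incubate 1 h at ambient; measure fluorescence intensity.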

[13] = qHTS assay to identify small molecule agonists of the hypoxia (HIF-1) signaling pathway - cell viability counter screen (AID 1224844; calls by dose curve; further: nearly all actives have a fitted effect of over 50% in size)
Method in brief: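 HRE-bla ME-180 cells, 2,000/well in 0.5% dialyzed FBS medium, treated 17 h at 37C with compounds. Viability read in the same wells as the bla reporter, by CellTiter-Glo luminescence after 30 min at room temperature.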

[14] = qHTS assay to identify small molecule agonists of the hypoxia (HIF-1) signaling pathway (AID 1224846; active means well fitted activation curve with a large enough effect in the signal ratio in the repeat runs, not every such curve was filed as active; the % refers to the signal ratio)
Method in brief: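 HRE-bla ME-180 beta-lactamase reporter cells in medium with 0.5% dialyzed FBS, pre-incubated 5 h then exposed to compounds 17 h at 37C, 5% CO2; reporter induction read with CCF4-AM FRET substrate.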

[15] = qHTS assay to identify small molecule agonists of H2AX - cell viability counter screen (AID 1224847; calls by dose curve; further: top concentration of the series differs between compounds; nearly all actives have a fitted effect of over 30% in size)
Method in brief: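 Quantitative HTS viability measurement: CHO-K1 wild-type cells in serum (10% FBS) medium, short 3 hr drug exposure at 37C with 0.76% DMSO, CellTiter-Glo luminescent detection.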

Luciferin 4-monooxygenase (Photinus pyralis), sequence (P08659 whole entry, looked up): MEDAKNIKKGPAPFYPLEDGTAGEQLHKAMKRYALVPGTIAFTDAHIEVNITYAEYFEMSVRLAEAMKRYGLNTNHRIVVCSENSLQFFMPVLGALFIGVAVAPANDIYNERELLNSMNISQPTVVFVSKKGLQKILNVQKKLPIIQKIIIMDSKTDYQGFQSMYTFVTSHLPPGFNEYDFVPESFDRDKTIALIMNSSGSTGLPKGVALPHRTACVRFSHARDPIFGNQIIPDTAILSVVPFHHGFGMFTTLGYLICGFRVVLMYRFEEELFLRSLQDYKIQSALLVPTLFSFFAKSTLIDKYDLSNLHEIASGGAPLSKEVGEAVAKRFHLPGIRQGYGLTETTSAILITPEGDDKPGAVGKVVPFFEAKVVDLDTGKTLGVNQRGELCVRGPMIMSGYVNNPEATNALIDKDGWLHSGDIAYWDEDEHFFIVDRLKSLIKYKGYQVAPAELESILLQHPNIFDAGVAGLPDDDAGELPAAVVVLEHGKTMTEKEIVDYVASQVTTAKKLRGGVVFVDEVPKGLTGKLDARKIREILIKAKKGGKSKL
Thyrotropin receptor (Homo sapiens), sequence (P16473 whole entry, looked up): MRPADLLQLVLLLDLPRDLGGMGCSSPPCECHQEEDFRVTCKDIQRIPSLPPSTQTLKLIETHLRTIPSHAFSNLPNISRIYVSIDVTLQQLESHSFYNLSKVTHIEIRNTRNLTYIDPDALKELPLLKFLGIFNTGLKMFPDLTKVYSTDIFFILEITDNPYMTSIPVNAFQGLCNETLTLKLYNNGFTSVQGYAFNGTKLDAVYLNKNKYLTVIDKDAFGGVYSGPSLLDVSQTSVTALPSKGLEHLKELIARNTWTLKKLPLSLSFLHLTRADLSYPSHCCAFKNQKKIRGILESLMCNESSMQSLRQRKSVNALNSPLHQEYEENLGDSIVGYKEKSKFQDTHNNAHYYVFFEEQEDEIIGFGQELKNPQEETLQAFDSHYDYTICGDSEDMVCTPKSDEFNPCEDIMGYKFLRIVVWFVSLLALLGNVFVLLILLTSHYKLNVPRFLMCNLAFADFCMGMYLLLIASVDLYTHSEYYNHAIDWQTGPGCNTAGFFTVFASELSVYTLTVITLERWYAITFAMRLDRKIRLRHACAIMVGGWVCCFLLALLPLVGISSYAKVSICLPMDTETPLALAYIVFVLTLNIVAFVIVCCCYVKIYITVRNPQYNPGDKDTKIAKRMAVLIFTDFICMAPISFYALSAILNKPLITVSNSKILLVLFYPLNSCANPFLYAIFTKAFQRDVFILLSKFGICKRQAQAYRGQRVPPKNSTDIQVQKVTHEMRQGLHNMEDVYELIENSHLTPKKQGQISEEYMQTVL

O=c1[nH]ccc2c(O)cccc12
Potency [1]: inactive | Potency [2]: inactive | Potency [3]: inactive | Potency [4]: inactive | Potency [5]: inactive

Fc1cccc(/C=N/N=C/c2cccc(F)c2)c1
Potency [1]: inactive | Potency [2]: 15.5 µM (active) | Potency [3]: inactive | Potency [4]: inactive | Potency [5]: 12.3 µM (active)

CC[C@@H](C)[C@H]1O[C@]2(CC[C@@H]1C)C[C@@H]1C[C@@H](C/C=C(\C)[C@@H](O[C@H]3C[C@H](OC)[C@@H](O[C@H]4C[C@H](OC)[C@@H](O)[C@H](C)O4)[C@H](C)O3)[C@@H](C)/C=C/C=C3\CO[C@@H]4[C@H](O)C(C)=C[C@@H](C(=O)O1)[C@]34O)O2
Potency [1]: 12.3 µM (active) | Potency [2]: inactive | Potency [3]: 16.8 µM (active) | Potency [4]: 23.7 µM (active) | Potency [5]: inactive

N#C/C(=C\c1ccc(O)c(O)c1)C(=O)c1ccc(O)c(O)c1
Potency [1]: inactive | Potency [2]: inactive | Potency [3]: inactive | Potency [4]: inactive | Potency [5]: inactive

O=C(O)Cc1ccc(O)c(O)c1
Potency [1]: inactive | Potency [2]: inactive | Potency [3]: inactive | Potency [4]: inactive | Potency [5]: inactive

CC(C)c1ccc2c(c1)c(SC(C)(C)C)c(CC(C)(C)C(=O)O)n2Cc1ccc(Cl)cc1
Potency [1]: 12.8 µM (active) | Potency [2]: inactive | Potency [3]: 20.3 µM (active) | Potency [5]: inactive

CCCCCCCCCC(=O)NC(CN1CCOCC1)[C@H](O)c1ccccc1 (some centres not stated)
Potency [1]: 17.4 µM (active) | Potency [2]: inactive | Potency [3]: inactive | Potency [4]: inactive | Potency [5]: inactive

Brc1cc2c(cc1[C@H]1Nc3ccccc3[C@H]3C=CC[C@H]31)OCO2
Potency [1]: inactive | Potency [2]: inactive | Potency [3]: inactive | Potency [4]: inactive | Potency [5]: inactive

COc1cc2ncnc(Nc3cccc(Cl)c3)c2cc1OC
Potency [6]: inactive | Potency [4]: inactive | viability change, negative = cytotoxic [7]: -12.2% [at 19 µM] | activity change, negative = inhibition [8]: -1.79% [at 23.6 µM] | viability change, negative = cytotoxic [9]: -10.2% [at 19 µM] | activity change, negative = cytotoxicity [10]: -20.1% [at 19 µM] | viability change, negative = cytotoxic [11]: -14.4% [at 19 µM] | activation [12]: -0.89% [at 19 µM] | activity change, negative = cytotoxicity [13]: -10.3% [at 15.8 µM] | activation [14]: 0.103% [at 15.8 µM] | activity change, negative = cytotoxicity [15]: 1.51% [at 31.6 µM]

Nc1ncnc2c1nc(Sc1ccc(Cl)cc1)n2[C@H]1OC2COP(=O)(O)O[C@@H]2C1O (some centres not stated)
Potency [1]: inactive | Potency [2]: inactive | Potency [3]: inactive | Potency [4]: inactive

O=C1NC(=O)c2cc(Nc3ccccc3)c(Nc3ccccc3)cc21
Potency [1]: 10.2 µM (active) | Potency [2]: inactive | Potency [3]: 20.3 µM (active) | Potency [5]: inactive

Cc1cc2c(cc1Cl)N(C(=O)Nc1ccc(Oc3cccnc3C)nc1)CC2
Potency [1]: 5.11 µM (active) | Potency [2]: inactive | Potency [3]: 12.8 µM (active) | Potency [5]: inactive

— PubChem BioAssay (Tox21)
